Measured values taken from PubChem BioAssay AID1030 (National Center for Advancing Translational Sciences (NCATS), 2008).
In all, about 220,000 compounds went through this assay and about 16,000 (7.3%) were called active. Entries that show only a call come without a potency. Another 25% or so got no clear call; they are omitted. Calls come from the whole dose curve; as a rule, active = well fitted inhibition curve with a large enough effect (not every such curve was filed as active); inconclusive = small, poorly fitted or top-dose-only effect, or another doubt; inactive = no such curve, though single readings can be large or run the other way. Only a selection was taken, and actives are over-represented in it overall.

The compounds below were run against Aldehyde dehydrogenase 1A1 (Homo sapiens) (UniProt P00352) (assay: qHTS Assay for Inhibitors of Aldehyde Dehydrogenase 1 (ALDH1A1)). Conditions: Purified ALDH1A1, NADH fluorescence, propionaldehyde substrate; series mostly up to 75.3 µM.
Aldehyde dehydrogenase 1A1 (Homo sapiens), sequence (P00352 whole entry, looked up): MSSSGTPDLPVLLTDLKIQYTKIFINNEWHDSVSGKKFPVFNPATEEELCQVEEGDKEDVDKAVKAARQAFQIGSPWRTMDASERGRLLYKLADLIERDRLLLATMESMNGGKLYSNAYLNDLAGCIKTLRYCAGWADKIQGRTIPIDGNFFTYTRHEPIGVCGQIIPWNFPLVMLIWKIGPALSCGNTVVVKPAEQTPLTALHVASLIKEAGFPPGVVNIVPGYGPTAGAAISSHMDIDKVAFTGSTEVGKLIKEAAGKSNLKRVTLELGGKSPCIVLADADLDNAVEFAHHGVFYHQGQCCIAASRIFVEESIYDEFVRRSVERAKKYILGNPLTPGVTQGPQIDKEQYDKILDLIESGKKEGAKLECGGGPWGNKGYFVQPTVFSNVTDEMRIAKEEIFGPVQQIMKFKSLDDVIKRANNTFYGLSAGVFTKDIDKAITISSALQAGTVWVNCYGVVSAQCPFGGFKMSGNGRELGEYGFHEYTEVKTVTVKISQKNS
Potency is the fitted concentration of half-maximal effect.

Compound | Potency
O=C(CSc1ccc(-c2ccco2)nn1)NCc1ccc2c(c1)OCO2 | 3.55 µM (active)
CC(C)C(=O)Nc1ccc(C(=O)NNC(=O)c2cccs2)cc1 | inactive
COc1ccc(CCN(C)CCN2C(=O)c3ccccc3C2=O)cc1OC | inactive
CC(=O)c1cc(C#N)c(SCC(=O)Nc2nccs2)nc1C | inactive
Cc1ccc(SCc2cc(=O)[nH]c(N3CCCCC3)n2)cc1 | inactive
Cc1cc(C)n(CC(=O)Nc2ccc([N+](=O)[O-])cc2)n1 | inactive
O=C(N/N=C/c1c(Cl)[nH]c2ccccc12)c1sc2ccccc2c1Cl | inactive
CC(C)(C)NC(=O)CN(C(=O)c1ccc(Cl)nc1)c1cccc2ccccc12 | inactive
Cc1ccc(-c2csc(NNC(=O)c3ccccc3)n2)cc1 | inactive
COc1ccc(N2CCN(c3ccc([N+](=O)[O-])cc3Cl)CC2)cc1 | inactive
Cc1nc2ccc(C(=O)N3CCN(c4ccccc4)CC3)cc2s1 | inactive
CCn1c2ccccc2c2cc(NC(=O)CNC)ccc21 | 25.1 µM (active)
COc1ccc(N2CCN(Cc3ccc(Br)s3)CC2)cc1 | 25.1 µM (active)
CCCCNc1nc2c(c(=O)n(C)c(=O)n2C)n1Cc1cccc(OC)c1 | inactive
CCCn1nc(Oc2nc(NC(C)C)nc(N(C)C)n2)ccc1=O | inactive
CC1(C)C(c2cccs2)=[N+]([O-])C2(CCCCC2=O)N1O (centres undefined) | 22.4 µM (active)
Cn1nnc2cc(C(=O)NCCC3=CCCCC3)ccc21 | inactive
COC(=O)Nc1sc2nc(C)cc(C)c2c1-n1cccc1 | inactive
N#Cc1c(-c2ccc(Cl)cc2)c2c([nH]c1=S)CCCC2 | inactive
O=C(c1ccc(Cl)c(Cl)c1)N1CCCC1 | inactive
COc1cc(Cl)c(S(=O)(=O)n2cnc(C)c2)cc1Cl | inactive
O=C(O)CC(SCC(=O)Nc1ccc(Br)cc1)C(=O)O (centres undefined) | inactive
CC1CC(C)(C)NC(=S)N1CCC(=O)N1CCN(Cc2ccccc2)CC1 (centres undefined) | inactive

Compound | Potency
Cc1cc(C)c(C2C3=C(Nc4c2c(C)nn4-c2ccccn2)c2ccccc2C3=O)c(C)c1 (centres undefined) | inactive
C=CCO/N=C/C1=C(O)C(C(=O)OC)C(C)(C)CC1=O (centres undefined) | inactive
Cc1cc(C)cc(NC(=S)NCCCN2CCOCC2)c1 | inactive
CNC(=O)C(=O)N/N=C/c1ccccn1 | inactive
Brc1cc(/C=N/n2cnnc2)oc1Br | inactive
CCc1cc(CNC(=O)CC2C(=O)NCCN2CC2CCCCC2)on1 (centres undefined) | inactive
CO/N=C/c1cn(-c2ccc(Cl)cc2)nn1 | inactive
N/C(=N\OC(=O)Cc1ccccc1[N+](=O)[O-])c1ccc(Br)cc1 | inactive
O=C(NCCSc1ccccc1)c1ccco1 | inactive
CC1CC(C)CN(CC(=O)Nc2ccc(S(N)(=O)=O)cc2)C1 (centres undefined) | 8.91 µM (active)
O=C(COC(=O)c1ccc(O)cc1)Nc1nccs1 | inactive
O=C1CCC(=O)N1c1ccc(NCCc2ccccc2F)c([N+](=O)[O-])c1 | inactive
O=C(COC(=O)CCCNC(=O)c1ccc(Cl)cc1)Nc1cc(Cl)ccc1Cl | inactive
O=C(O)c1cc(Cl)c(Cl)cc1C(=O)Nc1cccc2ncccc12 | inactive
CCOC(=O)C(=O)C1C(=O)Nc2ccccc21 (centres undefined) | 14.1 µM (active)
Cc1cc(C)cc(OCC(=O)NNC(=O)CCN2C(=O)c3ccccc3C2=O)c1 | inactive
Cn1nnnc1NCc1ccc(Cl)c(Cl)c1 | inactive
CNC(=S)N1CCC(NC(=O)C(Cc2ccc(F)cc2)NC(C)=O)CC1 (centres undefined) | inactive
Cc1[nH][nH]c(=O)c1C(c1ccc(-c2ccc(Cl)cc2)o1)c1c(C)[nH][nH]c1=O | 22.4 µM (active)
CCOc1ccc2nc(/N=C/c3nc(-c4ccccc4)oc3O)sc2c1 | inactive
COc1ccc(NC(=O)N2CCCC(c3nc(-c4ccc(F)cc4)no3)C2)cc1 (centres undefined) | inactive
O=C(NC(=S)Nc1ccc(NC(=O)c2cccs2)cc1)c1ccc([N+](=O)[O-])cc1 | inactive
Nc1ccccc1Sc1ccc(C(F)(F)F)cc1[N+](=O)[O-] | inactive

Compound | Potency
C=C(C)Cn1c(SCC(=O)NCc2ccco2)nc2sc3c(c2c1=O)CCC3 | 11.2 µM (active)
CN1CCC(=NNC(=O)c2ccc(N(Cc3ccc(Cl)cc3)S(C)(=O)=O)cc2)CC1 | 8.91 µM (active)
C/C(=C\C(=O)c1ccccc1)Nc1cccc(O)c1 | inactive
COc1cc2c(cc1OC)CC1(CCCCC1)N=C2 | inactive
COCCNC(=O)/C(C#N)=C/c1cccc(OCc2ccccc2)c1 | inactive
O=C(/C=C/c1ccccc1)Oc1coc(CSc2ncccn2)cc1=O | inactive
COc1ccc(-n2c(=S)[nH]c3sc4c(c3c2=O)CCc2ccccc2-4)cc1 | 3.98 µM (active)
Cc1ccc(C)n1NC(=O)c1ccc([N+](=O)[O-])cc1 | inactive
CNC(=O)CSc1nnnn1-c1ccc(C)cc1C | inactive
O=C(N/C(=C\c1ccc(F)cc1)C(=O)N1CCCCCC1)c1ccccc1 | inactive
CCOC(=O)NC(=O)/C(C#N)=C\c1ccccc1 | 7.08 µM (active)
COc1ccc(NC(=S)NCCNC(C)=O)cc1 | inactive
CC1CCC(NC(=O)C2c3ccccc3C(=O)N2Cc2ccc3c(c2)OCO3)CC1 (centres undefined) | inactive
NC(N)=N/N=C/c1ccc(Cl)c([N+](=O)[O-])c1 | inactive
S=C(NCCc1ccccc1)N1CCCCC1 | inactive
Fc1ccc(N2CCN(Cc3cnc(Oc4ccc(Br)cc4)s3)CC2)cc1 | inactive
COC(=O)c1cc(=O)n(-c2c(Cl)cc(C(F)(F)F)cc2Cl)[nH]1 | inactive
O=C(O)CSc1nnc(-c2ccc3c(c2)OCO3)n1-c1ccccc1 | inactive
COc1ccc(CCN(C(=O)COc2ccccc2)c2nc(-c3ccccc3)cs2)cc1OC | inactive
CCOc1ccccc1/C=c1\sc2nc(-c3ccco3)nn2c1=O | 28.2 µM (active)
Cc1onc(-c2c(Cl)cccc2Cl)c1C(=O)c1c[nH]c(C(=O)NC2CC2)c1 | inactive
CN(C)c1ccc(C2Nc3ccccc3C(=O)N2NS(=O)(=O)c2ccccc2)cc1 (centres undefined) | 25.1 µM (active)
Cc1cccc(N(C(=O)Cc2cccs2)C(C(=O)NCc2ccco2)c2ccncc2)c1 (centres undefined) | inactive
